Columns and labels:
Details in all cases: concentration: 1 μM, replicates: in singlicate; n = 1
SgK110 = system: SgK110
TAK1 = system: T1, TAK1
T1 construct: gene MAP3K7

TAOK1 = system: TAOK1
TAOK2 = system: TAOK2
TAOK3 = system: TAOK3
TBK1 = system: TBK1
TEC = system: TEC
TESK1 = system: TESK1
TGFBR1 = system: TGFBR1
TGFBR2 = system: TGFBR2
TIE1 = system: TIE1
TIE2 = system: T2, TIE2
T2 construct: gene TEK

TLK1 = system: TLK1
TLK2 = system: TLK2
TNIK = system: TNIK
TNK1 = system: TNK1
TNK2 = system: TNK2
TNNI3K = system: TNNI3K
TRKA = system: T3, TRKA
T3 construct: gene NTRK1

TRKB = system: TRKB
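Further: KINOMEscan kinase panel screen.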

Row | SMILES | %Inh (SgK110) [%] | %Inh (TAK1) [%] | %Inh (TAOK1) [%] | %Inh (TAOK2) [%] | %Inh (TAOK3) [%] | %Inh (TBK1) [%] | %Inh (TEC) [%] | %Inh (TESK1) [%] | %Inh (TGFBR1) [%] | %Inh (TGFBR2) [%] | %Inh (TIE1) [%] | %Inh (TIE2) [%] | %Inh (TLK1) [%] | %Inh (TLK2) [%] | %Inh (TNIK) [%] | %Inh (TNK1) [%] | %Inh (TNK2) [%] | %Inh (TNNI3K) [%] | %Inh (TRKA) [%] | %Inh (TRKB) [%]
1 | Nc1nc(-c2ccc3c(N)n[nH]c3c2)cc(N2CCCCC2)n1 [GSK2228768] | 0 | 0 | 0 | 0 | 0 | 23 | 2 | 0 | 0 | 0 | 6 | 0 | 0 | 0 | 0 | 0 | 13 | 0 | 0 | 0
2 | NC(=O)c1sc(-n2cnc3ccccc32)cc1OCc1ccccc1F [GSK1024306] | 0 | 0 | 0 | 0 | 0 | 0 | 22 | 24 | 5 | 0 | 2 | 0 | 0 | 0 | 56 | 0 | 9 | 18 | 51 | 0
3 | Nc1n[nH]c2nnc(-c3ccccc3)cc12 [SB-517389] | 0 | 0 | 0 | 0 | 3 | 6 | 11 | 27 | 0 | 0 | 0 | 0 | 15 | 0 | 0 | 0 | 20 | 13 | 0 | 0
4 | N#Cc1ccc(Oc2ccc(Nc3ncnc4cc[nH]c34)cc2Cl)cc1 | 0 | 7 | 0 | 0 | 0 | 24 | 0 | 5 | 1 | 5 | 0 | 20 | 22 | 0 | 9 | 0 | 2 | 26 | 17 | 0
5 | Cl.Fc1ccccc1COc1ccc(Nc2ncnc3ccc(-c4nnc(C(F)(F)F)o4)cc23)cc1Cl [GW424170] | 0 | 0 | 0 | 0 | 0 | 7 | 5 | 29 | 0 | 0 | 0 | 0 | 4 | 0 | 0 | 0 | 0 | 0 | 3 | 6
6 | Fc1cccc(COc2ccc(Nc3ncnc4nn5ccccc5c34)cc2Cl)c1 [GW689066] | 0 | 0 | 0 | 0 | 0 | 0 | 0 | 14 | 0 | 0 | 0 | 0 | 0 | 0 | 0 | 0 | 10 | 0 | 0 | 22
7 | Oc1ccc2ncnc(Nc3ccc(OCc4ccccc4)cc3)c2c1 [GI262866] | 0 | 0 | 0 | 0 | 0 | 0 | 0 | 0 | 0 | 0 | 19 | 0 | 0 | 0 | 0 | 0 | 4 | 77 | 0 | 0
8 | O=C(Nc1ccccc1)Nc1ccc(Oc2ccc3nccn3n2)cc1 | 27 | 0 | 0 | 5 | 0 | 34 | 10 | 11 | 0 | 27 | 13 | 46 | 0 | 0 | 0 | 43 | 10 | 82 | 0 | 0
9 | Fc1cccc(COc2ccc(Nc3ncnc4sc(-c5ccc[nH]5)cc34)cc2Cl)c1 [GW707818] | 0 | 0 | 10 | 8 | 14 | 2 | 0 | 5 | 37 | 3 | 0 | 16 | 25 | 11 | 0 | 0 | 13 | 13 | 22 | 0
10 | COc1ccc(-c2oc3ncnc(N)c3c2-c2ccc(OC)cc2)cc1 [SB-589132] | 0 | 0 | 0 | 0 | 0 | 0 | 15 | 36 | 7 | 12 | 1 | 9 | 0 | 0 | 0 | 45 | 44 | 50 | 52 | 74
11 | CN1c2ccc(-c3ccc(C(=O)NCCO)cc3)cc2-c2[nH]ncc2S1(=O)=O | 0 | 63 | 0 | 30 | 0 | 31 | 1 | 17 | 0 | 0 | 0 | 3 | 22 | 30 | 43 | 52 | 10 | 3 | 0 | 0
12 | CCn1c(-c2ccncc2)nc2cnccc21 [SB-735216] | 0 | 20 | 15 | 13 | 18 | 17 | 7 | 24 | 0 | 0 | 0 | 12 | 0 | 0 | 0 | 1 | 13 | 0 | 27 | 41
13 | O=C(CCO)NCCn1ccc2ncnc(Nc3ccc(Oc4cccc(C(F)(F)F)c4)c(Cl)c3)c21 | 0 | 0 | 0 | 10 | 0 | 16 | 0 | 6 | 0 | 0 | 0 | 0 | 0 | 0 | 0 | 0 | 0 | 0 | 0 | 0
14 | Clc1cc(Nc2ncnc3cc[nH]c23)ccc1OCc1ccccn1 | 0 | 9 | 0 | 0 | 0 | 4 | 0 | 7 | 15 | 0 | 10 | 23 | 26 | 4 | 22 | 0 | 5 | 2 | 2 | 12
15 | CC(=O)Nc1n[nH]c2ncc(-c3ccccc3)cc12 [SB-548492] | 3 | 20 | 27 | 24 | 8 | 29 | 1 | 6 | 0 | 0 | 0 | 21 | 6 | 0 | 12 | 0 | 0 | 0 | 90.1 | 25
16 | OCCOCCn1ccc2ncnc(Nc3ccc(Oc4cccc(Cl)c4)c(Cl)c3)c21 | 0 | 0 | 0 | 0 | 0 | 7 | 0 | 0 | 7 | 0 | 0 | 31 | 0 | 0 | 0 | 0 | 0 | 0 | 0 | 0
17 | Fc1cccc(COc2ccc(Nc3ncnc4cc[nH]c34)cc2Cl)c1 | 0 | 8 | 0 | 0 | 0 | 4 | 18 | 0 | 9 | 0 | 0 | 5 | 25 | 12 | 11 | 0 | 27 | 5 | 2 | 17
18 | CN1CCC(n2cnc(-c3ccc(F)cc3)c2-c2ccnc(NC3CCNCC3)n2)CC1 [SB-229482] | 0 | 34 | 0 | 0 | 0 | 0 | 0 | 7 | 28 | 16 | 0 | 0 | 11 | 0 | 1 | 16 | 0 | 0 | 17 | 26
19 | c1ccc(-c2ccc3c(-c4ccnc(Nc5ccc6c(c5)OCCO6)n4)cnn3n2)cc1 [GW818941] | 0 | 0 | 0 | 0 | 5 | 22 | 0 | 12 | 11 | 22 | 22 | 8 | 0 | 0 | 1 | 0 | 12 | 17 | 34 | 0
20 | CS(=O)(=O)CCNCc1ccc(-c2ccc3ncnc(Nc4ccc(OCc5ccccc5)c(Cl)c4)c3c2)o1.Cl [GW574783] | 0 | 0 | 0 | 0 | 0 | 2 | 7 | 4 | 11 | 9 | 34 | 2 | 0 | 0 | 0 | 0 | 9 | 0 | 17 | 0
21 | Cc1cccc(-c2nc(Nc3ccc4[nH]nnc4c3)c3ccccc3n2)n1 [GW867587] | 19 | 0 | 0 | 0 | 0 | 14 | 0 | 0 | 32 | 0 | 0 | 0 | 0 | 0 | 0 | 24 | 0 | 0 | 0 | 0

From publication PMC5540273 (PLoS ONE, 2017)
